Experimental data from PubChem BioAssay AID652039 (The Scripps Research Institute Molecular Screening Center, 2013).
The campaign covered roughly 370,000 compounds. About 3,300 (0.89%) were called active. This is one part of a sample in which actives are shown more often than they occur.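 How the source made its calls: active means activation above the mean of all tested compounds plus 3 SD, computed per campaign excluding outliers beyond control limits (cut at about 13% in these data); inactive means the rest.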

biological target: Kallikrein-7 (Homo sapiens) (UniProt P49862); assay: proKLK7 zymogen activators, primary screen, biochemical, fluorescence intensity (AID 652039); settings: purified proKLK7, EDANS-DABCYL substrate fluorescence; at 7 µM; stronger effect = higher value; 100% is mature enzyme control, 0% vehicle
Sequence (P49862 whole entry, looked up): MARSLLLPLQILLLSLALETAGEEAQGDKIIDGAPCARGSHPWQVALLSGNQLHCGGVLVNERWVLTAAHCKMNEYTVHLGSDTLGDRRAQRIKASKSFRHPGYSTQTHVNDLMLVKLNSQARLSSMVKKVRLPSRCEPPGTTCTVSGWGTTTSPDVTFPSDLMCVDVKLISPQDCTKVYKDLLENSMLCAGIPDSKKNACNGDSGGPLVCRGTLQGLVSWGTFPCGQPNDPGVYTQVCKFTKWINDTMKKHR

activation, inactive:
COc1ccc(N2CCN(C(=O)Cn3cnc4sc(C)c(S(=O)(=O)N5CCOCC5)c4c3=O)CC2)cc1 -0.12%
CCOC(=O)[C@]12CCCC3=C1N(CCC3)C(=O)[C@@H](CC(=O)NCC13CC4CC(CC(C4)C1)C3)C2 0.33%
Cc1cc2nc3c(=O)[nH]c(=O)nc-3n(C[C@H](O)[C@H](O)[C@H](O)CO)c2cc1C -49.4%
COc1ccccc1NC(=O)C1=C(C)Nc2nnnn2C1c1cccc(Br)c1 (configuration not stated) 0.58%
Cc1cc(C(=O)OCC(=O)N2C(C)CCCC2C)c2ccccc2n1 (configuration not stated) -1.23%
COC(=O)c1cccc(Cn2ccc3ccc(-c4ccc5ccn(C(=O)c6ccccc6C)c5c4)cc32)c1 -10.5%
CC(=O)O[C@@]1(C(C)=O)CCC2[C@H]3C=C(C)C4=CC(=O)CC[C@@]4(C)C3CC[C@]21C (some centres not stated) 0.5%
O=C(CSc1nc2ccccc2n1Cc1ccccc1)NNC(=S)Nc1ccccc1 -0.17%
CC1(C)Oc2ccc3ccc(=O)oc3c2/C(=C/NCCO)C1=O 0.36%
CCCn1nc2cc(C(=O)NCc3ccccc3)ccc2c1OCC 9.49%
COc1ccc(-n2c(SCC(=O)NC3CCCC3)nnc2-c2ccncc2)cc1 0.32%
COc1ccc(S[C@]2(C(=O)N(C)C)CC(=O)N(c3ccc(OC)cc3)[C@@H]2c2ccc(OC)cc2)cc1 0.22%
CCC(=O)OCCCN1C(=O)CCC12CCC(c1ccccc1)CC2 (configuration not stated) -0.27%
CCCCc1nc(NCc2ccccc2)c(C#N)c2c1CCCC2 -0.04%
O=C(c1cccc(C(F)(F)F)c1)N1CC[C@H]2[C@H](CCCN2Cc2cc(F)cc(F)c2)C1 0.19%
C=CCOc1ccc(/C=C/C(=O)OCC(=O)NCC2CCCO2)cc1 (configuration not stated) -1.06%
COc1ccc(N2CCN(C(=O)CSc3nnc4ncccn34)CC2)cc1 0.11%
COC(=O)[C@]12C[C@H](CC(=O)NCc3cccs3)C(=O)N(CCc3ccc(OC)c(OC)c3)C1=C[C@H](C(C)C)O[C@@H]2C1CC1 0.65%
CCOC(=O)[C@@]12CCC3=C1N(CCC3)C(=O)[C@H](CC(=O)N1CCN(C(=O)c3ccco3)CC1)C2 0.06%
CC(C)(C)OC(=O)NCc1cc(F)ccc1/C=C/S(=O)(=O)NCCc1ccccc1 0.29%
Cc1ccc(CCNC(=O)c2ccc3nc4ccccc4c(=O)n3c2)cc1 -5.82%
CCOC(=O)c1cc(-c2ccc(Cl)s2)nc2c1c(C)nn2C -3.83%
CCOC(=O)[C@]12CCCC=C1N(Cc1ccc(OC)cc1)C(=O)[C@@H]2CC(=O)NCc1cccs1 -0.38%
COc1cccc(-c2nnc(N(C)C(=O)c3ccno3)s2)c1 0.14%
O=C(/C=C/[C@H]1O[C@@H](n2cnc3c(NC(=O)c4ccccc4)ncnc32)[C@H](O)[C@@H]1O)NCc1ccccc1 0.53%
CC(=O)c1ccc(NC(=O)CSc2nc3ccccc3c(=O)n2CCCN2CCOCC2)cc1 0.28%
COc1cccc(NC(=O)CN(C)C(=O)c2ccccc2CCc2ccccc2)c1 0.07%
CCOc1ccc(NC(=O)COc2ccc(S(=O)(=O)N3CCCC3)cc2)cc1 0.16%
O=C(Nc1ccc(Br)cc1)OCCN1C(=O)CCC12CCC(c1ccccc1)CC2 (configuration not stated) 0.49%
CNc1nc(SC)nc(N(C#N)CC(=O)OC)n1 -0.23%
COc1ccc(-n2c(SCC(=O)Nc3ccc4cn[nH]c4c3)nnc2-c2cccnc2)cc1 -0.83%
O=C(O)c1cnn2c(C(F)(F)F)cc(-c3ccccc3)nc12 -0.59%
O=C(CSc1nnc(COc2ccccc2)n1Cc1ccco1)c1ccc2ccccc2c1 0.09%
C=CCN(C(=O)[C@@H](CCCC)[C@@H](O)c1ccc(Cl)cc1)c1ccccc1 0.33%
C[C@H]1CCC/C=C/C(=O)c2c(O)cc(O)cc2CC(=O)O1 0.41%
COc1ccccc1-n1c(C)nc2cc(C(=O)NCc3ccc4c(c3)OCO4)ccc21 0.53%
C=CCN1[C@H](CC(C)C)COc2cccc(N3CCCC3)c2S1(=O)=O 0.16%
Cc1cccc(NC(=O)C[C@H]2CC[C@H]3[C@@H](COc4ccc(NC(=O)Nc5ccccc5)cc4C(=O)N3C)O2)c1 0.42%
Cc1ccc(C(=O)c2coc3ccc(O)c(CN(C)C)c23)cc1 0.08%
CCOC(=O)NN1C(=O)c2ccccc2NC1c1ccccc1O (configuration not stated) 8.02%
N#Cc1cnn2cc(CCN3CCOCC3)c(-c3ccc(F)cc3)nc12 11.7%
CN(CCNC(=O)c1cc2c(-c3ccccc3F)nn(C)c2s1)C1CCCCC1 -1.03%
O=C1NC(c2ccccc2)Oc2ccccc21 (configuration not stated) -2.02%
O=C(C1CCN(S(=O)(=O)c2ccccc2)CC1)N1CCN(C2CCCCC2)CC1 0.53%
CC(=O)C[C@@H]1OC[C@H](C)N1S(=O)(=O)c1ccc(C)cc1 -0.26%

activation, active:
O=c1oc2cc(O)ccc2cc1-c1ccc(F)cc1 57.7%
Cc1cc(C)c2c(n1)nn1c(-n3ccnc3)cc(C)nc21 15.7%
COc1cc2c(cc1OC)CC1(CCCCC1)N=C2 165%
CN(C(=O)c1cc2c(=O)n3ccccc3nc2s1)C1CCCCC1 25.8%
Cc1ccc2nc3c(cc(C(=O)NCCc4ccccc4)c(=N)n3CC3CCCO3)c(=O)n2c1 (configuration not stated) 25.4%
C=CCn1c(N)c(S(=O)(=O)c2cccs2)c2nc3ccccc3nc21 26.2%
CC(C)(C)Nc1c(-c2cccs2)nc2ccccn12 27%
N#Cc1nc(-c2cccc3ccccc23)oc1N 56.1%
COCCCn1c(-c2cccs2)nc2nc3ccccc3nc21 22.9%
CN1CCCc2cc(C#N)c(=O)[nH]c21 60%
NC(N)=Nc1nc(-c2ccccc2)c2cc(Cl)ccc2n1 14.3%
COc1ccc(C2=CC(c3cccc(OC)c3)n3nnnc3N2)cc1 (configuration not stated) 42.3%
